Laboratory results from PubChem BioAssay (Tox21).
Calls of active or inactive are those of the source. Calls come from the whole dose curve; as a rule, active = well fitted curve in the direction sought with a large enough effect in the repeat runs; inconclusive = weak or mixed curves; inactive = flat fitted curve, though single readings scatter.

Assay: qHTS assay to test for compound auto fluorescence at 460 nm (blue) in HEK293 cells (AID 720678)
Settings: blue autofluorescence 405/460 nm; series mostly up to 46 µM; fluorescence, % of triamterene: at the top concentration
From the text: National Center for Advancing Translational Sciences [NCATS]
NIH Chemical Genomics Center [NCGC]
U.S. Environmental Protection Agency [EPA]
National Institutes of Environmental Health Sciences [NIEHS]
National Toxicology Program [NTP]
U.S. Food and Drug Administration [FDA]
Compound auto fluorescence often interferes with screening of the compound library against various biological targets and signaling pathways. Some of these compounds may have fluorophoric properties. Such properties may interfere with the assay outputs resulting in false positives and/or negatives. To decrease such complications and ensure the compound activities are relevant in terms of biological response, the Tox21 10K compound library was screened for auto fluorescence.
From the fluorophores used as reporter signals in our screening assays, the auto fluorescence equivalencies of compounds against three fluorophores have been evaluated: Triamterene, Fluorescein and Rose Bengal sodium for blue, green and red fluorescence, respectively. The fluorescence intensities were measured using Excitation/Emission wavelengths at 405/460nm, 485/535nm and 540/590nm for blue, green and red labels, respectively. This assay includes the blue fluorescence data.
Tox21 Assay Protocol Summary:
2,000 HEK293 cells in 5 uL of culture medium containing 10% dialyzed FBS per well were dispensed into black wall/clear bottom 1536-well plates using a Multidrop Combi Dispenser (Thermo Scientific). The assay plates were incubated for 4-5 hr at 37C to allow cell attachment to the well bottom, followed by the transfer of 23 nL compound or DMSO vehicle by a pintool work station (Kalypsys, San Diego, CA). After the assay plates were incubated overnight at 37C and 5% CO2, fluorescence intensities in the assay plates were measured by an Envision (PerkinElmer, Shelton, CT) plate reader using three labels for measuring blue, green and red fluorescence at […] 460, 535 and 590nm respectively.
% is set by controls: 0 for no effect and ±100 for the full control effect.

| SMILES | fluorescence, % of triamterene |
| --- | --- |
| CCC/C=C/C=C/C(=O)O[C@H]1/C(=C/C(=O)OC)C[C@H]2C[C@H]([C@@H](C)O)OC(=O)C[C@H](O)C[C@@H]3C[C@H](OC(C)=O)C(C)(C)[C@](O)(C[C@@H]4C/C(=C/C(=O)OC)C[C@H](/C=C/C(C)(C)[C@]1(O)O2)O4)O3 | -0.0014% (inactive) |
| C[C@@H](Cc1ccccc1)NCCC(c1ccccc1)c1ccccc1 | 0.147% [at 18.6 µM] (inactive) |
| CCC(=O)O[C@]1(c2ccccc2)CCN(C)C[C@H]1C | -0.0269% (inactive) |
| O=C1Nc2ccc(Cl)cc2C(c2ccccc2Cl)=NC1O (stereo not given) | -0.0776% (inactive) |
| CC(C)C[C@H]1C(=O)N2CCC[C@H]2[C@]2(O)O[C@](NC(=O)[C@@H]3C[C@@H]4c5cccc6[nH]cc(c56)C[C@H]4N(C)C3)(C(C)C)C(=O)N12 | 0.983% (inactive) |
| CCCCCc1cc(O)c2c(c1)OC(C)(C)c1ccc(C)cc1-2 | 0.111% (inactive) |
| COc1cc(OC)c(OC)cc1C=O | 0.425% [at 91.3 µM] (inactive) |
| CCN(CC)/[N+]([O-])=N/O | 0.0089% (inactive) |
| NCC[C@H](O)C(=O)N[C@@H]1C[C@H](N)[C@@H](O[C@H]2O[C@H](CN)[C@@H](O)[C@H](O)[C@H]2N)[C@H](O[C@@H]2O[C@H](CO)[C@@H](O)[C@H]2O)[C@H]1O | -0.0335% [at 18.6 µM] (inactive) |
| Oc1ccc2c3c1O[C@H]1[C@@H](O)C=C[C@H]4[C@H](C2)NCC[C@@]341 | 0.0536% (inactive) |
| CN[C@@H]1C[C@@H](c2ccc(Cl)c(Cl)c2)c2ccccc21 | 0.0022% (inactive) |
| CC1COC(Cn2cncn2)(c2ccc(Oc3ccc(Cl)cc3)cc2Cl)O1 (stereo not given) | 0.0547% [at 91.3 µM] (inactive) |
| NC(=O)CN1CC(O)CC1=O (stereo not given) | -0.116% (inactive) |
| C#CCN1CC(=O)N(COC(=O)C2C(C=C(C)C)C2(C)C)C1=O (stereo not given) | -0.159% (inactive) |
| C[C@]12CC[C@H](O)C[C@H]1CC[C@@H]1[C@@H]2CC[C@]2(C)[C@@H](c3ccc(=O)oc3)C[C@H]3O[C@]132 | -0.0546% (inactive) |
| CCOC(=O)C1(c2ccccc2)CCCN(C)CC1 (stereo not given) | 0.012% (inactive) |
| CC(=O)[C@@]1(O)CC[C@H]2[C@@H]3CCC4=CC(=O)CC[C@]4(C)C3(F)[C@@H](O)C[C@@]21C (stereo not given in full) | -0.0335% (inactive) |
| CN[C@@H](C)Cc1ccccc1 | 0.0378% [at 91.3 µM] (inactive) |
| CCNC1(c2cccs2)CCCCC1=O (stereo not given) | 0.01% [at 18.6 µM] (inactive) |
| COc1ccc2c(c1)C13CCCC[C@@H]1C(C2)N(C)CC3 (stereo not given in full) | -0.0665% (inactive) |

| SMILES | fluorescence, % of triamterene |
| --- | --- |
| CCCC(C)(COC(N)=O)COC(=O)NC1CC1 (stereo not given) | -0.0124% (inactive) |
| C=C[C@H]1CN2CC[C@H]1C[C@H]2[C@H](OC(=O)OCC)c1ccnc2ccc(OC)cc12 | -0.0798% (inactive) |
| CCN(CC)CCO[C@H]1CC[C@@]2(C)C(=CC[C@@H]3[C@@H]2CC[C@]2(C)C(=O)CC[C@@H]32)C1 | 1.94% (inactive) |
| Cc1cc(C)cc(C(=O)OC2C[C@H]3CC[C@@H](C2)N3C)c1 (stereo not given in full) | -0.0458% (inactive) |
| CCC1C(C)=NN=C(c2ccc(OC)c(OC)c2)c2cc(OC)c(OC)cc21 (stereo not given) | 0.0441% (inactive) |
| C[C@@H](CO)NC(=O)[C@@H]1C=C2c3cccc4[nH]cc(c34)C[C@H]2N(C)C1 | 4.31% (inactive) |
| O=C(CS(=O)C(c1ccccc1)c1ccccc1)NO (stereo not given) | -0.282% (inactive) |
| CCNC(C)Cc1cccc(C(F)(F)F)c1 (stereo not given) | 0.105% (inactive) |
| c1ccc(C2(c3ccccc3)CC2C2=NCCN2)cc1 (stereo not given) | 0.0139% (inactive) |
| O=c1[nH]cc(N(CCCl)CCCl)c(=O)[nH]1 | -0.0642% (inactive) |
| CN1c2ccccc2C(NCCCCCCC(=O)O)c2ccc(Cl)cc2S1(=O)=O (stereo not given) | 0.265% (inactive) |
| Oc1cccc[c]1[Hg][Cl] | 0.0038% (inactive) |
| COC(=O)[C@]12CCC(C)(C)C[C@H]1[C@H]1C(=O)C=C3[C@@]4(C)C=C(C#N)C(=O)C(C)(C)[C@@H]4CC[C@@]3(C)[C@]1(C)CC2 | -0.0218% (inactive) |
| O=C1CN=C(c2ccccc2)c2cc(Cl)ccc2N1 | 0.0223% (inactive) |
| CNc1ccc(C(=O)CC(O)CCC(C)C2OC(=O)CC(O)CC(=O)CC(O)CC(O)CC(O)CC(O)CC3(O)CC(O)C(C(=O)OC)C(CC(O[C@@H]4O[C@H](C)[C@@H](O)[C@H](N)[C@@H]4O)/C=C/C=C/C=C/C=C/C=C/C=C/C=C/C2C)O3)cc1 (stereo not given in full) | -0.0118% (inactive) |
| CC1(C)[C@H](C=C(Cl)Cl)[C@H]1C(=O)OCc1c(F)c(F)cc(F)c1F | -0.154% (inactive) |
| ClC1=C(Cl)[C@]2(Cl)[C@@H]3[C@@H](Cl)[C@H]4O[C@H]4[C@@H]3C1(Cl)C2(Cl)Cl | -0.0293% [at 91.3 µM] (inactive) |
| C=CCC1(C(C)CCC)C(=O)N=C(S)NC1=O (stereo not given) | -0.0889% (inactive) |
| C[N+]1(C)[C@@H]2CC[C@H]1CC(OC(=O)c1c[nH]c3ccccc13)C2 (stereo not given in full) | -0.273% (inactive) |
| CNC(=O)OCC[N+](C)(C)C | -0.0057% (inactive) |
